The assay has as its target Proto-oncogene tyrosine-protein kinase Src (Homo sapiens) (UniProt P12931). As to conditions: at 1 µM.
Sequence of Proto-oncogene tyrosine-protein kinase Src (Homo sapiens) (P12931 2-536 limits assumed): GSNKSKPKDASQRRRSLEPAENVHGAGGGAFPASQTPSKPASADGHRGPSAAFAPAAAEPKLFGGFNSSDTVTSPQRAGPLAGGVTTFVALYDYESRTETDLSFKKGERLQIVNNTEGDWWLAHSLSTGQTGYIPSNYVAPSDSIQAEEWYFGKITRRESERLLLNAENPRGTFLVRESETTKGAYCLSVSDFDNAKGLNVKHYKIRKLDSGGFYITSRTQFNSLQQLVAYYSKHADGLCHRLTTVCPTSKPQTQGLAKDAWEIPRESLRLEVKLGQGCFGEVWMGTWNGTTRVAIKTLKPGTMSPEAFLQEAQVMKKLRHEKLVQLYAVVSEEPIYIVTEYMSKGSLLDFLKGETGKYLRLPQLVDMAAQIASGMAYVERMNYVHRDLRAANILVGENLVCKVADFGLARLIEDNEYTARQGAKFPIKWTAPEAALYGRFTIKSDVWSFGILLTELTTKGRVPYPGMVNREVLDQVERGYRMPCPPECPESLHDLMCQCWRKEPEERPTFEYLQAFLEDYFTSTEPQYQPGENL
`Oc1cccc(-c2nc(-c3ccccc3)[nH]c2-c2ccncc2)c1`: the inhibition (usually how much of the control response was suppressed) stood at 63.2%.

For the molecule `Nc1ccc(C#Cc2cncnc2Nc2ccc(OCc3cccc(F)c3)c(Cl)c2)cc1`, the inhibition came out at 3.71%.

As for `NS(=O)(=O)c1ccc(NC=C2C(=O)Nc3ccc4ncsc4c32)cc1`, the inhibition was determined as 61.9%.

Regarding `NS(=O)(=O)c1ccc(-c2cc3ccncc3cc2OCc2ccccc2)cc1`, the inhibition was determined as 6.83%.

In the case of `Cc1cc(O)cc(C)c1/C=C/c1cncc(C(=O)N(C)C)c1`, the inhibition was 7.43%.

`c1ccc(Nc2ncc(-c3ccccc3)o2)cc1` showed an inhibition of 14.3%.

As to `COc1cccc(-n2nc(C)c3c(N/N=C(\C)c4ccncc4)ncnc32)c1`, the inhibition is 3.26%.

`NC(=O)c1sc(-n2cnc3ccccc32)cc1OCc1ccccc1Br` registered an inhibition of 12.9%.

`CCOc1nccc2c1nc(-c1nonc1N)n2CC`: the inhibition amounted to 5.71%.

`CN(C)CCCn1c(-c2nonc2N)nc2cnccc21` returned an inhibition of 6.8%.

As to `NC(=O)c1cccc(Nc2nccc(Nc3cccc(F)c3)n2)c1`, the inhibition was found to be 64.8%.

On to `COC(=O)c1ccc2c(c1)C(=Cc1cc(Br)c(O)c(Br)c1)C(=O)N2`, for which the inhibition amounted to 19.6%.

With `FC(F)(F)c1ccc(-c2nn3ncccc3c2-c2ccnc(Nc3ccc4c(c3)OCCO4)n2)cc1`, the inhibition is 15.8%.

For the molecule `COc1cc(/C=N/Nc2ncnc3c2cnn3C(C)C)ccc1O`, the inhibition is 72.7%.

`COC(=O)c1cncc(/C=C/c2c(C)cc(O)cc2C)c1` had an inhibition of 38.2%.

`COc1cc2ncn(-c3cc(OCc4ccccc4S(C)(=O)=O)c(C#N)s3)c2cc1OC`: the inhibition is 50.1%.

On to `Cc1ccc2c(-c3ccnc(Nc4ccc5c(c4)OCCO5)n3)c(-c3ccc(C(F)(F)F)cc3)nn2n1`, for which the inhibition stood at 5.52%.

For `Cc1ccc(Nc2ccnc(Nc3cccc(C(N)=O)c3)n2)cc1O`, the inhibition amounted to 90.7%.

The record behind these values is ChEMBL document CHEMBL1961873, “Compounds: GSK PKIS; Assays: Nanosyn kinase panel” (2012).
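Also: each value is an averaged percent inhibition of SRC.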
